Assay results as given in the supplement of paper PMC5499739.
Over roughly 16,000 sequences, “Z-score” has its median near -0.37; the highest 2% begin near 3.2. The sample as a whole holds a higher share of the highest values than the screen did.

Each sequence was assayed on RBM10 RRM1-ZnF (GST-tagged construct) (assay: RNAcompete 7-mer binding Z-score; higher = stronger binding preference).
Description: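 RNAcompete: 20 pmol GST-tagged RBM10 RNA-binding constructs were incubated with a designed RNA pool of about 241,000 sequences up to 41 nt (1.5 nmol) on glutathione beads for 30 min at 4 °C and washed. Bound RNAs were identified by microarray hybridisation. Each RNA 7-mer is scored by a one-sided Z-score of its enrichment, computed over probes that contain the 7-mer within longer pool sequences.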

| Sequence | RNAcompete 7-mer binding Z-score |
| --- | --- |
| GUCAGCC | -0.448 |
| AGCAUGA | -0.119 |
| GUGUGUC | 0.137 |
| UGGACGG | 3.09 |
| AGUGGAA | 3.24 |
| ACAUUGG | 0.553 |
| AGGGAAA | 4.7 |
| CGGAAGG | 2.53 |
| GGUGAGA | 2.57 |
| CUGGAUC | -0.311 |
| AACGGUG | 1.56 |
| AGUCCCA | -0.714 |
| AUGAAGG | 2.96 |
| GUCUCAU | -0.642 |
| CAGUAUU | -0.646 |
| CGAAAGG | 2.19 |
| UGUCUCU | -0.649 |
| AUAGCAG | 0.358 |
| AGGGAUG | 4.59 |
| UUCACGG | -0.448 |
| AGAAGGU | 3.26 |
| GUUGGAA | 1.84 |
| UCGGGGA | 1.6 |
| AGCGGAU | 3.22 |
| GAAGGUC | 1.25 |

| Sequence | RNAcompete 7-mer binding Z-score |
| --- | --- |
| GGGGGUU | 3.67 |
| UGGCGUA | 0.316 |
| GCGGGGA | 3.67 |
| CGACGGG | 1.62 |
| ACAGCGA | -0.0674 |
| AGAGGGU | 2.22 |
| GUUUUAC | -0.591 |
| UUCGUUG | -0.162 |
| UGGGAAA | 2.58 |
| AUCGGUG | 0.894 |
| UCUGGGU | 0.81 |
| CUCAAAU | -0.698 |
| UAGGGGC | 2.25 |
| GGUAUGG | 4.22 |
| GCAAGGA | 2.4 |
| GGGUAUG | 4.08 |
| CCGAAUU | -0.815 |
| GAUAAGU | 0.313 |
| CAUGGGA | 1.95 |
| GUGGGGA | 4.7 |
| CGGGGGA | 3.17 |
| UCUUGAA | -0.785 |
| GGUAGAG | 3.37 |
| GGUAUGU | 1.56 |
| GGUAGGC | 1.92 |

| Sequence | RNAcompete 7-mer binding Z-score |
| --- | --- |
| GGCGCAU | 0.183 |
| CUGGUGG | 1.64 |
| GUGAGGG | 3.75 |
| GGGUAGA | 3.74 |
| GGGAAGU | 3 |
| UGCGAUA | -0.223 |
| UGCUUGA | -0.737 |
| AUGCAAG | 0.472 |
| GUGGAAC | 1.61 |
| GGCUCAU | -0.318 |
| AUGGGGG | 4.12 |
| UGGUGAG | 2.98 |
| UGCGGGC | 1.13 |
| GGGGAAA | 3.19 |
| CCCAAUG | -0.662 |
| GGCUUAG | 0.527 |
| GAAGUUA | 0.309 |
| AAUGGAA | 3.35 |
| GUGGGUA | 3.53 |
| AGCAAUC | -0.435 |
| CGUUCUA | -0.811 |
| GGUAGGU | 3.31 |
| ACAGGCC | -0.0512 |
| ACGGGAA | 3.12 |
| UAAGGAU | 1.42 |

| Sequence | RNAcompete 7-mer binding Z-score |
| --- | --- |
| UGGGGAA | 3.66 |
| AUGACGG | 1.39 |
| GUGGCGG | 3.26 |
| AUGGAUG | 3.28 |
| ACGUGGG | 2.43 |
| GGGGGAU | 3.32 |
| GAGGGGU | 3.59 |
| CUGGGAG | 1.66 |
| CGGUGAA | 0.595 |
| AAACCCA | -0.701 |
| AUAGGUG | 2.64 |
| AACCGCG | -0.353 |
| ACUGCUG | -0.675 |
| GAAGGGU | 4.19 |
| UCUUAUC | -0.86 |
| UUCGUAA | -0.802 |
| GCGGGUU | 2.76 |
| AAAUGGU | 2.86 |
| AAACCCC | -0.597 |
| AGAUAGU | 0.0853 |
| GAGGGAU | 3.16 |
| CAUUUAC | -0.85 |
| AACUUCC | -0.919 |
| CUUGGGU | 1.38 |
| UAUACGU | -0.357 |

| Sequence | RNAcompete 7-mer binding Z-score |
| --- | --- |
| UGAGGGA | 4.02 |
| CUCAAUC | -0.769 |
| AUACAGU | -0.00571 |
| UGGAAAG | 2.84 |
| ACUCUUU | -0.844 |
| AAUCUAA | -0.617 |
| GGGGUGG | 4.71 |
| GGGGAGU | 2.84 |
| UAGGAAG | 1.72 |
| AAGAAGA | 1.11 |
| GGGAUAA | 3.48 |
| GUUACCG | -0.0999 |
| UGGGGUA | 3.56 |
| UCCAUUA | -0.75 |
| UCAGUAA | -0.461 |
| AGGGCAG | 2.11 |
| UGGGGGC | 3.07 |
| UGGUGUA | 1.52 |
| AAAUUCA | -0.668 |
| GAAGGCA | 1.7 |
| UUCCAUC | -0.675 |
| GGGGGGA | 3.3 |
| AGGGGAC | 2.18 |
| CGUGGGU | 2.81 |
| GAGGCAC | 0.628 |

| Sequence | RNAcompete 7-mer binding Z-score |
| --- | --- |
| CGGGGUC | 2.14 |
| ACCACCA | -0.503 |
| CCGACGC | -0.477 |
| UCUGGGA | 0.508 |
| GGGAUUG | 3.5 |
| GACAGCC | -0.539 |
| AUGGAAC | 1.99 |
| AACGGCA | 0.42 |
| UUUGGGU | 2.47 |
| ACACUUG | -0.535 |
| GCGUAGG | 1.78 |
| AGAGUGA | 0.81 |
| UCAUCUG | -0.844 |
| CGGGAAG | 2.18 |
| UGGAGUG | 3.08 |
| CGGGUGU | 2.14 |
| CAGGUAG | 2.32 |
| GCUGGGU | 2.3 |
| GGGGACG | 2.55 |
| UGAAGGU | 2.57 |
| CGUAUGC | -0.542 |
| AUAGGGC | 1.72 |
| GGCCGAG | 0.462 |
| UGGGGUG | 4.74 |
| GGGAUGA | 4.17 |

| Sequence | RNAcompete 7-mer binding Z-score |
| --- | --- |
| CUGCUAU | -0.691 |
| GUUCGCA | -0.652 |
| AGGAGAU | 1.41 |
| GAACGGU | 1.64 |
| GGAAAAA | 1.86 |
| UAGAACU | -0.155 |
| UGGGAAG | 4.03 |
| UGCGACA | -0.145 |
| UCGAGCG | 0.0723 |
| GGGAAUU | 2.4 |
| CAUGGGU | 2.24 |
| GGUUAGU | 1.7 |
| UGUAAAG | 0.173 |
| UGAUGGU | 1.87 |
| AGGGGGA | 2.47 |
| AGUAUUC | -0.493 |
| UACGAGU | -0.155 |
| GUAAGGA | 2.67 |
| AUGGGAC | 2.09 |
| UAGCGGC | -0.132 |
| CCAUGGU | 0.254 |
| GUUAUUC | -0.513 |
| CGGUGUG | 1.72 |
| ACUAGGA | 0.719 |
| GUCCGGU | 0.082 |

| Sequence | RNAcompete 7-mer binding Z-score |
| --- | --- |
| CGGUGAG | 1.42 |
| UUGGGUC | 1.04 |
| CUUCGGC | -0.759 |
| CGGGGAU | 2.5 |
| ACUCUAA | -0.685 |
| UUGGCGA | 0.605 |
| UGAGGGC | 2.27 |
| GAAUGGA | 4.02 |
| UGGAGGC | 1.96 |
| GUGUCCA | -0.457 |
| GGGGCGG | 2.7 |
| GCGGUGA | 1.2 |
| CCGCUCC | -0.474 |
| CGCGCCA | -0.337 |
| GGGAAAG | 4.79 |
| GGAUGUU | 0.959 |
| GUAGGGU | 4.46 |
| GCUGGGA | 2.03 |
| GCAUACU | -0.694 |
| CUCAGGU | -0.0447 |
| UAGUAGU | -0.035 |
| ACCCGGU | -0.415 |
| GUCCAUA | -0.623 |
| GGUUGAG | 3.3 |
| CGGGAAU | 1.68 |

| Sequence | RNAcompete 7-mer binding Z-score |
| --- | --- |
| ACGCUCU | -0.688 |
| UAAGGCG | 1.03 |
| GAAGGUU | 2.87 |
| UCUCCCC | -0.587 |
| CACAUGU | -0.448 |
| UCGAGGG | 1.95 |
| AAAGGGA | 4.42 |
| ACCGUAU | -0.746 |
| GGGGCAG | 3.4 |
| GUCAGCU | -0.425 |
| AUAGGGA | 2.86 |
| UUUUAAC | -0.818 |
| UCAUCCG | -0.808 |
| AAACGGU | 1.16 |
| CGUCCCG | -0.594 |
| GGGGUUA | 3.21 |
| GGUGUGU | 1.7 |
| UGUUUCU | -0.418 |
| AUGGAAG | 3.6 |
| UACGGAA | 0.699 |
| AGCUGUU | -0.737 |
| UCUAAGG | -0.00896 |
| AGAGCAG | 0.699 |
| UUGUUUG | 0.0138 |
| GUUAGGG | 3.73 |

| Sequence | RNAcompete 7-mer binding Z-score |
| --- | --- |
| AGUGGAC | 1.34 |
| AGUGGGG | 4.49 |
| UAAGGAA | 1.64 |
| AGGAAGU | 1.06 |
| AAGUGGA | 3.31 |
| UGUCUCG | -0.649 |
| AGAUGGA | 2.97 |
| AGGAUCC | -0.34 |
| ACAGAGG | 1.59 |
| UGACCAC | -0.49 |
| UGGGUUG | 3.04 |
| AUACUAG | -0.337 |
| GGGAUUC | 1.12 |
| GGGUUGG | 4.64 |
| UAGGGUA | 3.47 |
| UGGGUCG | 2.09 |
| CAGGGAA | 2.96 |
| UAGCGAU | -0.194 |
| UCCAGAG | -0.35 |
